Measurements: PubChem BioAssay (Tox21)
Values without a mark were called inactive. Inconclusive results are not listed. A call without a number means that no potency is given here. Activity calls are given as the source filed them. Unless noted, calls come from the whole dose curve.

Legend:
[1] = Nuclear factor erythroid 2-related factor 2/antioxidant responsive element (Nrf2/ARE) small molecule agonists: qHTS cell viability counter screen in human keratinocytes (AID 1919968; active = well fitted curve in the direction sought with a large enough effect in the repeat runs; an effect the other way counts as inactive or inconclusive; note: nearly all actives have a fitted effect of over 55% in size; note: potency is the fitted concentration of half-maximal effect)
How it was run: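 Viability counter-screen: KeratinoSens reporter cells, DMSO-delivered compounds, 23 h at 37 C, CellTiter-Fluor fluorescence.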

[2] = Nuclear factor erythroid 2-related factor 2/antioxidant responsive element (Nrf2/ARE) small molecule agonists: luciferase reporter gene qHTS assay in human keratinocytes (AID 1919969); note: nearly all actives have a fitted effect of over 35% in size; note: potency is the fitted concentration of half-maximal effect
[3] = target: Gonadotropin-releasing hormone receptor (Homo sapiens) (UniProt P30968); assay: Human gonadotropin-releasing hormone receptor (GnRHR) small molecule agonists, calcium flux assay in GnRHR-HEK293 cells (AID 1920063); note: nearly all actives have a fitted effect of over 35% in size
How it was run: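 Tox21-format agonist screen using human GnRHR-expressing HEK293 cells and a fluorescent calcium dye; kinetic 3-min fluorescence reading after compound addition, 15-point concentration series run in triplicate.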

[4] = target: KiSS-1 receptor (Homo sapiens) (UniProt Q969F8); assay: Human kisspeptin (KISS1R) small molecule agonists, calcium flux assay in KISS1R-HEK293 cells (AID 1920064; active = well fitted curve in the direction sought with a large enough effect in the repeat runs; an effect the other way counts as inactive or inconclusive)
How it was run: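 Intracellular calcium mobilization in KISS1R-HEK293 cells was recorded by fluorescence (Ex/Em 480/540) for 3 min following compound addition to cells pre-loaded 1 h with calcium dye.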

[5] = G protein-coupled receptor (GPCR) small molecule agonists, calcium flux assay: HEK293 wild type cell line counter screen (AID 1920065)
How it was run: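 In this agonist-mode screen, ATP is the positive control and DMSO the vehicle. Cells grow 18 h before a 1 h dye incubation at 37 C; signal is taken at Ex/Em 480/540 over 3 min.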

[6] = p53 small molecule agonists, cell-based qHTS assay with human liver microsomes (AID 1963577);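 note: p53 response element beta-lactamase reporter cells with liver microsomes plus NADPH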
How it was run: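 Reporter activation was measured by LiveBLAzer fluorescence intensity in p53RE-bla cells, which had been exposed to compounds for 16 h at 37 C alongside 0.5 mg/mL human liver microsomes and 0.5 mg/mL NADPH (final concentrations).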

[7] = p53 small molecule agonists, cell-based qHTS assay with rat liver microsomes (AID 1963578)
How it was run: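 Compound in DMSO added to p53RE-bla cells 5 h post-plating; rat microsomes/NADPH 0.5 mg/mL final; 16 h, 37 C; LiveBLAzer 2 h RT.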

[8] = p53 small molecule agonists, cell-based qHTS assay with human liver microsomes: qHTS cell viability counter screen (AID 1963579); note: nearly all actives have a fitted effect of over 45% in size
How it was run: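 HLM-supplemented (0.5 mg/mL final) and NADPH-supplemented (0.5 mg/mL final) p53RE-bla cultures, 4,000 cells per well, were dosed with compounds in DMSO for 16 h at 37 C; luminescent ATP detection (CellTiter-Glo, 30 min, room temperature) quantified surviving cells.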

[9] = p53 small molecule agonists, cell-based qHTS assay with rat liver microsomes: qHTS cell viability counter screen (AID 1963580); note: nearly all actives have a fitted effect of over 45% in size
How it was run: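 p53RE-bla HCT-116 cells were exposed 16 h at 37 C to compounds with rat liver microsomes (0.5 mg/mL) and NADPH (0.5 mg/mL). Viability was measured in the same wells as ATP content by CellTiter-Glo luminescence.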

[10] = p53 small molecule agonists, cell-based qHTS assay: qHTS cell viability counter screen (AID 1963581); note: nearly all actives have a fitted effect of over 45% in size; note: potency is the fitted concentration of half-maximal effect
How it was run: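 Compounds are pinned onto HCT-116 p53RE-bla cells and left 16 h at 37 C. Following the reporter FRET read, ATP is quantified by CellTiter-Glo luminescence after 30 min at room temperature.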

[11] = cAMP Responsive Elements (CRE) small molecule agonists, cell-based qHTS assay (AID 1963590)
How it was run: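 FRET-based beta-lactamase readout (LiveBLAzer B/G, 2 h RT) quantified CRE activation in HEK 293T CRE-bla cells after 3 h treatment with DMSO-dissolved compounds.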

[12] = cAMP Responsive Elements (CRE) small molecule antagonists, cell-based qHTS assay (AID 1963591; active = well fitted inhibition curve with a large enough effect in the signal ratio in the repeat runs, not every such curve was filed as active; the % refers to the signal ratio)
How it was run: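 qHTS in CRE-bla HEK 293T cells: compound in DMSO, then 0.25 uM NKH477 (final), 3 h at 37 °C/5% CO2; beta-lactamase FRET read-out after 2 h substrate incubation.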

[13] = target: Beta-2 adrenergic receptor (Homo sapiens) (UniProt P07550); assay: Adrenergic beta2 receptor (ADRB2) small molecule antagonists, cell-based qHTS assay (AID 1963592); note: nearly all actives have a fitted effect of over 50% in size; note: potency is the fitted concentration of half-maximal effect
How it was run: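 Cells (CHO, stable ADRB2 overexpression) incubated 18-20hr at 37C; compounds added from DMSO; agonist mix (1nM isoproterenol, 100uM IBMX, 25uM Ro-20-1724) added; 0.5hr RT; d2-cAMP and anti-cAMP-cryptate added; 1hr RT; 665/615 nm read.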

[14] = target: D(2) dopamine receptor (Homo sapiens) (UniProt P14416); assay: Dopamine D2 receptor (DRD2) small molecule agonists, cell-based qHTS assay (AID 1963594); note: nearly all actives have a fitted effect of over 35% in size
How it was run: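 HEK293 cells stably expressing human DRD2, pre-treated with PDE inhibitor Ro20-1724 (0.1 mM final) and compound 10 min at room temperature, then stimulated with NKH477 (200nM […]) for 30 min. cAMP read by HTRF (665/620 nm).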

[15] = target: D(2) dopamine receptor (Homo sapiens) (UniProt P14416); assay: Dopamine D2 receptor (DRD2) small molecule antagonists, cell-based qHTS assay (AID 1963595; active = well fitted inhibition curve with a large enough effect in the signal ratio in the repeat runs, with a control signal flat; the % refers to the signal ratio)
How it was run: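 HTRF cAMP read-out at 665 and 620 nm emission (340 nm excitation). Antagonist mode: compounds were tested against 12 nM quinpirole in DRD2-HEK293 cells, with 200 nM NKH477 raising cAMP and 0.1 mM Ro20-1724 blocking its breakdown.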

[16] = target: 5-hydroxytryptamine receptor 2A (Homo sapiens) (UniProt P28223); assay: 5-hydroxytryptamine receptor 2A (HTR2A) small molecule agonists, cell-based qHTS assay (AID 1963587); note: nearly all actives have a fitted effect of over 30% in size; note: potency is the fitted concentration of half-maximal effect
How it was run: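 CHO cells stably expressing human HTR2A, plated 18 h, loaded with calcium dye 1 h at 37 C. Agonist mode: compounds added and intracellular calcium fluorescence recorded kinetically for 2 min at 1 sec intervals.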

[17] = target: Muscarinic acetylcholine receptor M1 (Homo sapiens) (UniProt P11229); assay: Cholinergic receptor muscarinic 1 (CHRM1) small molecule antagonists, cell-based qHTS assay (AID 1963588); note: nearly all actives have a fitted effect of over 40% in size
How it was run: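 CHRM1-CHO calcium-flux assay, antagonist mode. Cells were seeded 18 h, dye-loaded 1 h at 37 C and given compound for 5 min at RT, then acetylcholine was added at 50nM. FDSS fluorescence was read 3 min; 15 concentrations, three runs.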

[18] = target: Muscarinic acetylcholine receptor M1 (Homo sapiens) (UniProt P11229); assay: Cholinergic receptor muscarinic 1 (CHRM1) small molecule agonists, cell-based qHTS assay (AID 1963589); note: nearly all actives have a fitted effect of over 35% in size
How it was run: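 Stable CHRM1-CHO cells (human receptor) were incubated 18 h, dye-loaded for 1 h at 37 C and exposed to test compounds for agonist activity, with calcium-dependent fluorescence followed kinetically.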

[19] = target: Beta-2 adrenergic receptor (Homo sapiens) (UniProt P07550); assay: Adrenergic beta2 receptor (ADRB2) small molecule agonists, cell-based qHTS assay (AID 1963593);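 note: CHO cells stably overexpressing human ADRB2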
How it was run: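 CHO cells stably over-expressing ADRB2 were plated overnight at 37C, then dosed with compounds plus a stimulation mix containing 100uM IBMX and 25uM Ro-20-1724 for 0.5hr at room temperature. cAMP was measured by HTRF competition, 1hr.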

[20] = target: 5-hydroxytryptamine receptor 2A (Homo sapiens) (UniProt P28223); assay: 5-hydroxytryptamine receptor 2A (HTR2A) small molecule antagonists, cell-based qHTS assay (AID 1963586); note: nearly all actives have a fitted effect of over 45% in size
How it was run: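 Antagonist-mode intracellular calcium assay: DOI (4 nM) added after 5 min compound pre-incubation at room temperature to dye-loaded HTR2A-CHO cells. Fluorescence followed for 3 min, sampled every second.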

Sequence of Muscarinic acetylcholine receptor M1 (Homo sapiens) (P11229 whole entry, looked up): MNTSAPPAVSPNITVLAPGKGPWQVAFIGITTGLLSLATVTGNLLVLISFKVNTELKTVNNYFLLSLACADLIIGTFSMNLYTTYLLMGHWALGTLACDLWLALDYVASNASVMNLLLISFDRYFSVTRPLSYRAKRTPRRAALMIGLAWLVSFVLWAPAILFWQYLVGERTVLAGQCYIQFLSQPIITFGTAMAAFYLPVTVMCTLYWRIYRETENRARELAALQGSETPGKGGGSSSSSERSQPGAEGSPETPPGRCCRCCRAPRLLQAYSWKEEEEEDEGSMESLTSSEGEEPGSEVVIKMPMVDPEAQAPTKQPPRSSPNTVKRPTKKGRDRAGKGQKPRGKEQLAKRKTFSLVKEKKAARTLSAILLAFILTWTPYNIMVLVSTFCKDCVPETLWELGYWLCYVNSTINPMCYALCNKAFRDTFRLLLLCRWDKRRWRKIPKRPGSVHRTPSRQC
Sequence of Gonadotropin-releasing hormone receptor (Homo sapiens) (P30968 whole entry, looked up): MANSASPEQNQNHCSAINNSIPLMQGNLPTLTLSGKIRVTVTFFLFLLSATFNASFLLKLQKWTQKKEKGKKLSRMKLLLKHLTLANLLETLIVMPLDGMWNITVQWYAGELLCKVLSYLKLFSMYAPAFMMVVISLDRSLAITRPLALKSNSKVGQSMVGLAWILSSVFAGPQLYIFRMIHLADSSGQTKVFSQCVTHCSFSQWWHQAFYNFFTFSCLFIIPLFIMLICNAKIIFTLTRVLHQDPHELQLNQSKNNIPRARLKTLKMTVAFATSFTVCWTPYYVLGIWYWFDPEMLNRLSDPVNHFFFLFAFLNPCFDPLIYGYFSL
Sequence of KiSS-1 receptor (Homo sapiens) (Q969F8 whole entry, looked up): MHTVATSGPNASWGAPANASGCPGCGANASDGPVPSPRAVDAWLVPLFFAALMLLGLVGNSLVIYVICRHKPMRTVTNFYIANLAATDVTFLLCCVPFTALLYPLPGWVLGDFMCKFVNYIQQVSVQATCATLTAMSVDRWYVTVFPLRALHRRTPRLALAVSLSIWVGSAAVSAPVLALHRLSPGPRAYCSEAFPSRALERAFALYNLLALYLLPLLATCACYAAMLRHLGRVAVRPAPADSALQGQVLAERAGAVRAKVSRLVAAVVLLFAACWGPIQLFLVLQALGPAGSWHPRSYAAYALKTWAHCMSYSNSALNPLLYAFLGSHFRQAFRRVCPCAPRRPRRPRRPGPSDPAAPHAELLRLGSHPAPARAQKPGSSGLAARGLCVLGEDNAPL
Sequence of 5-hydroxytryptamine receptor 2A (Homo sapiens) (P28223 whole entry, looked up): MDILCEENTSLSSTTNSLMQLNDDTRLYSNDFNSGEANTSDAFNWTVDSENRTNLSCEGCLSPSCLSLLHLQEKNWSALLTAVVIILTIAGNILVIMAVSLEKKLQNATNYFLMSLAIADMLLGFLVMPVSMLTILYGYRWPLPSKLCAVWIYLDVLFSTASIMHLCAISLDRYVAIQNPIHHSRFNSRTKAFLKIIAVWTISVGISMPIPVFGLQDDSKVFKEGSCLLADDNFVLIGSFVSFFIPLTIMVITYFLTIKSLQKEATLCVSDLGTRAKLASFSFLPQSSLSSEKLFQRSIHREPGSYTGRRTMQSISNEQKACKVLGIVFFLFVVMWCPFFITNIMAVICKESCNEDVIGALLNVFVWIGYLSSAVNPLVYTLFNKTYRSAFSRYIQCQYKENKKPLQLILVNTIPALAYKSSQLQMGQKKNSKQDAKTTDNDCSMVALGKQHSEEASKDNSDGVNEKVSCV
Sequence of D(2) dopamine receptor (Homo sapiens) (P14416 whole entry, looked up): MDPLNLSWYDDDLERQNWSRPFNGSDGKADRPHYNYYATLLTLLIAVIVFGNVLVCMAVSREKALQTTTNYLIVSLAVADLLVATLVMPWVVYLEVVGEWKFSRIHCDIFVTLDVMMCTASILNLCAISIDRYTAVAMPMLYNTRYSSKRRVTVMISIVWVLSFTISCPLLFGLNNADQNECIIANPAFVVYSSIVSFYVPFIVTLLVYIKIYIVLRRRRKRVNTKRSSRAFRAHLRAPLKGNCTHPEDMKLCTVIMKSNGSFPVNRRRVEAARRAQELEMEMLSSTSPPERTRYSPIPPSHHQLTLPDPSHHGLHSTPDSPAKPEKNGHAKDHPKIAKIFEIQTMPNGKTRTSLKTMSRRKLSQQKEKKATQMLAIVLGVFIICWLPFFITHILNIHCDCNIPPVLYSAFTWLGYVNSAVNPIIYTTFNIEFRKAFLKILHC
Sequence of Beta-2 adrenergic receptor (Homo sapiens) (P07550 whole entry, looked up): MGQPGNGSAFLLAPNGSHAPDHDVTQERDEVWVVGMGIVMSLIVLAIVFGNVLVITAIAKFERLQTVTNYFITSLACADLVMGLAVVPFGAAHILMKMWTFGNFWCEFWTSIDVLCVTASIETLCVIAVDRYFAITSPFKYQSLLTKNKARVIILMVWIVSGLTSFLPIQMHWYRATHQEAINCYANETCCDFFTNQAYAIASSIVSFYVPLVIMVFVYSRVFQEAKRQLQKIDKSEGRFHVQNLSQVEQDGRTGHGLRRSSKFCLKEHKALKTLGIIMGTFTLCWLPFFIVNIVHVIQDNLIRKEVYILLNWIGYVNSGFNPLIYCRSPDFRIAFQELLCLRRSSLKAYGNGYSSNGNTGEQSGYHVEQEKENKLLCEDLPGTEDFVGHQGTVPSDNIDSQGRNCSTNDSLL

Structure (SMILES) | Potency [1] | Potency [2] | Potency [3] | outcome [4] | outcome [5] | Potency [6] | Potency [7] | Potency [8] | Potency [9] | Potency [10] | Potency [11] | Potency [12] | Potency [13] | Potency [14] | Potency [15] | Potency [16] | Potency [17] | Potency [18] | Potency [19] | Potency [20]
CC(=O)O[C@H]1C[C@@H]2CC[C@@H]3[C@H](CC[C@@]4(C)[C@H]3C[C@H]([N+]3(C)CCCCC3)[C@@H]4OC(C)=O)[C@@]2(C)C[C@@H]1N1CCCCC1 | inactive | inactive | inactive | inactive | inactive | inactive | inactive | inactive | inactive | inactive | inactive | inactive | inactive | inactive | inactive | – | – | – | – | –
CCC(C)c1cc([N+](=O)[O-])cc([N+](=O)[O-])c1OC(=O)OC(C)C (stereo unspecified) | 38.6 µM (active) | 9.69 µM (active) | inactive | inactive | inactive | inactive | inactive | inactive | inactive | inactive | – | – | – | inactive | inactive | inactive | inactive | inactive | – | –
Clc1nc(C(Cl)(Cl)Cl)c(Cl)c(Cl)c1Cl | 48.6 µM (active) | 21.7 µM (active) | inactive | inactive | inactive | inactive | inactive | inactive | inactive | inactive | – | – | inactive | – | inactive | inactive | inactive | inactive | – | –
Nc1ccc(S(=O)(=O)NCc2ccccc2)cc1 | inactive | inactive | inactive | inactive | inactive | inactive | inactive | inactive | inactive | inactive | inactive | inactive | inactive | inactive | – | inactive | – | inactive | inactive | –
COC(=O)C1=C(C)NC(C)=C(C(=O)OCCN2CCN(C(c3ccccc3)c3ccccc3)CC2)C1c1cccc([N+](=O)[O-])c1 (stereo unspecified) | inactive | inactive | inactive | inactive | inactive | inactive | inactive | inactive | inactive | inactive | – | inactive | inactive | – | inactive | inactive | inactive | inactive | inactive | –
CCCCCN=C(N)N/N=C/c1c[nH]c2ccc(OC)cc12 | 6.68 µM (active) | inactive | inactive | inactive | inactive | inactive | inactive | inactive | inactive | 15.8 µM (active) | – | – | 26.6 µM (active) | – | – | 0.0107 µM (active) | inactive | – | – | –
CC(=O)c1c(C)cc(C(C)(C)C)cc1C | inactive | inactive | inactive | inactive | inactive | inactive | inactive | inactive | inactive | inactive | – | inactive | inactive | – | – | – | – | inactive | inactive | inactive
NS(=O)(=O)c1cc2c(cc1Cl)CN(C1CCCCC1)C2=O | inactive | inactive | inactive | inactive | inactive | inactive | inactive | inactive | inactive | inactive | – | – | – | inactive | inactive | inactive | inactive | inactive | inactive | –
CCCCCCCCCCCSCC(=O)O | inactive | inactive | inactive | inactive | inactive | inactive | inactive | inactive | inactive | inactive | – | – | inactive | – | inactive | inactive | inactive | inactive | inactive | –
Cc1ccc2c(c1[N+](=O)[O-])C(=O)c1ccccc1C2=O | inactive | 16.9 µM (active) | inactive | inactive | inactive | inactive | inactive | inactive | inactive | inactive | – | inactive | inactive | inactive | inactive | inactive | inactive | inactive | inactive | –
O=C(OCC1CO1)C1CCCCC1C(=O)OCC1CO1 (stereo unspecified) | inactive | 68.7 µM (active) | inactive | inactive | inactive | inactive | inactive | inactive | inactive | inactive | – | – | inactive | inactive | inactive | inactive | inactive | inactive | – | –
CCCCCCOc1ccc(N)cc1 | inactive | 21.7 µM (active) | inactive | inactive | inactive | inactive | inactive | inactive | inactive | inactive | inactive | – | inactive | inactive | inactive | – | inactive | inactive | – | –
Fc1ccc([C@@H]2CCNC[C@H]2COc2ccc3c(c2)OCO3)cc1 | inactive | inactive | inactive | inactive | inactive | inactive | inactive | inactive | inactive | inactive | inactive | inactive | inactive | – | inactive | – | – | – | – | –
CCC(C(=O)OCCN1CCOC(c2ccccc2)C1C)c1ccccc1 (stereo unspecified) | inactive | inactive | inactive | inactive | inactive | inactive | inactive | inactive | inactive | inactive | inactive | inactive | inactive | inactive | inactive | inactive | – | inactive | inactive | –
[Cu+] | inactive | 54.5 µM (active) | inactive | inactive | inactive | inactive | inactive | inactive | inactive | – | inactive | inactive | – | – | – | inactive | inactive | inactive | – | inactive
